SW480 rerep = inducers of DNA re-replication in SW480 colon cancer cells; AID 624297; SW480 DNA re-replication, Hoechst DNA content imaging, 48 h; Potency, µM (highest dose often 46.1 µM), for inactives: at the top dose re-replication activation, hits mostly activators; 1.8% of 340,000 active; also: % of control where 0% means no effect; nearly all actives have a fitted effect of over 55% in size
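Image-based read-out: total Hoechst fluorescence of nuclei (405 nm excitation, 500-530 nm emission), with hits raising the fraction of high-intensity nuclei. SW480 colon cells incubated 48 hr with compounds at 37 C.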
ELG1 genotox = inducers of genotoxicity in HEK293T ELG1-luciferase cells; 1.3% of 330,000 active; Potency, µM (top dose mostly 46 µM), for the others: at the highest dose activity change, positive = activation, actives largely listed as activators; HEK293T ELG1-luciferase reporter, luminescence, 16 h; also: % of control where 0% means no effect; nearly all actives have a fitted effect of over 60% in size
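Quantitative HTS format in 1536-well plates. HEK293T ELG1-luciferase reporter cells receive test compound and are incubated 16 hr at 37 °C, 5% CO2; ONE-Glo added, 30 min room temperature, then luminescence read.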
ELG1 repair inh = blocks ELG1-dependent DNA repair in HEK293T cells; HEK293T ELG1-luciferase reporter, luminescence, 16 h; DNA damage induced by 5-fluorouridine; Potency, µM (top dose mostly 46.1 µM), for inactives: at the top dose activity change, negative = inhibition, actives largely listed as inhibitors; 2.3% of 330,000 active; also: % is scaled to controls: 0 for no effect and ±100 for the full control effect; nearly all actives have a fitted effect of over 55% in size
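Overnight (16 hr) co-exposure of 2,000 cells/well to 5-fluorouridine and compound at 37 °C preceded detection. Luciferase was quantified via ONE-Glo luminescence; loss of signal denotes inhibition.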
MCF10A rereplic = inducers of DNA re-replication in MCF 10A breast cells; MCF 10A DNA re-replication, Hoechst nuclear intensity, 48 h; Potency, µM (top dose mostly 46.1 µM), inactives show top-dose activity, positive = re-replication, hits mostly activators; 2.9% of 350,000 active; AID 624296; also: % of control where 0% means no effect; nearly all actives have a fitted effect of over 50% in size
A-T KAP1 phos = candidate therapy for ataxia-telangiectasia | AID 485349 | Potency, µM (highest dose often 57.5 µM), inactives show at the highest dose activation, hits mostly activators | F2112 A-T fibroblasts, KAP-1 phosphorylation AlphaLISA; neocarzinostatin DNA damage 30 min before lysis | 0.19% of 320,000 active; also: % of control where 0% means no effect; nearly all actives have a fitted effect of over 45% in size
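hTERT-immortalized A-T patient fibroblasts (F2112), 500 cells/well in OPTI-MEM, 1% FBS, got compounds for 60 min, then NCS for 30 min at 37C. Lysates were then assayed for phospho-KAP-1 by AlphaLISA (anti-pKAP1 donor, anti-KAP1 acceptor beads), 6 hr at 25C.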
p53 reactivation = restores transcriptional activity of mutant p53; H1299 p53-A138V BP100-luciferase reporter, luminescence, 24 h; Potency, µM (series often up to 92.2 µM), without a hit: at the top dose activity change, positive = activation, usual class: activators; 0.063% of 320,000 active; AID 504706; also: % of control where 0% means no effect; nearly all actives have a fitted effect of over 45% in size
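p53-null H1299 cells stably carrying temperature-sensitive p53-A138V and a BP100-luciferase reporter were pinned with compounds (4-point, 1:5 series) and held 24 hrs at 37 deg C. Luminescence was read 10 min after detection reagent.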
ELG1 FLuc counter = luciferase inhibition in cell-free luciferin readout for ELG1 hits | shares compounds with ELG1 repair inh | cell-free firefly luciferase luminescence counter-screen, ViewLux | Potency, µM (doses to about 46.1 µM), for inactives: top-dose activity change, negative = inhibition, hits mostly inhibitors | 3% of 350 active | AID 624247; also: % is scaled to controls: 0 for no effect and ±100 for the full control effect
ELG1-Luc inh = confirmation of human ELG1-dependent DNA repair inhibitors; shares compounds with ELG1 repair inh; HEK293T ELG1-luciferase levels, luminescence; cells co-treated with 5-fluorouridine; Potency, µM (highest dose often 46.1 µM), inactives show at the top dose activity change, negative = inhibition, actives largely listed as inhibitors; 68% of 670 active; AID 624248; also: % is scaled to controls: 0 for no effect and ±100 for the full control effect; nearly all actives have a fitted effect of over 55% in size
ELG1 MMS Luc = MMS-stimulated human ELG1 repair inhibition, confirmed | shares compounds with ELG1 repair inh | HEK293T luciferase-tagged ELG1 level, MMS stimulated | Potency, µM (series often up to 46.1 µM), inactives show at the top dose activity change, negative = inhibition, hits mostly inhibitors | 53% of 670 active | AID 624249; also: % is scaled to controls: 0 for no effect and ±100 for the full control effect; nearly all actives have a fitted effect of over 60% in size
ELG1 5FU viab = confirmation of ELG1 repair inhibitors: viability with 5FU; shares compounds with ELG1 repair inh; cell viability with 5-FU, ELG1-dependent repair; Potency, µM (titrated, usually from 46.1 µM), inactives show top-dose activity change, negative = viability loss, hits mostly cytotoxic; 670 tested, under 10 active;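 also: ELG1-luc HEK293T cells cotreated with 5-fluorouridine at 10 µM final; viability measured 16 h after compound addition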
ELG1 MMS viab = confirmation of ELG1 repair inhibitors: viability with MMS; shares compounds with ELG1 repair inh; Cell viability with MMS, ELG1-dependent DNA repair; Potency, µM (top dose mostly 46.1 µM), without a hit: at the top dose activity change, negative = viability loss, most hits filed as cytotoxic; 33% of 670 active; AID 624251;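 also: ELG1-luc HEK293T cells co-treated with 10 µM MMS; viability read 16 h after compound addition; % is scaled to controls: 0 for no effect and ±100 for the full control effect; nearly all actives have a fitted effect of over 60% in size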
Cell viab unstim = affects unstimulated cell viability, ELG1 hit counter-screen; cell viability counter-screen, unstimulated, luminescence; shares compounds with ELG1 repair inh; Potency, µM (doses to about 45.9 µM), for the others: at the top dose activity change, negative = loss of viability, hits mostly cytotoxic; 8% of 900 active; AID 624252;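 also: compound exposure lasted 16 hours before reading; % is scaled to controls: 0 for no effect and ±100 for the full control effect; nearly all actives have a fitted effect of over 55% in size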
FLuc biochem = inhibits purified firefly luciferase, counter-screen for ELG1 hits; shares compounds with ELG1 repair inh; purified firefly luciferase, luminescence counter-screen; Potency, µM (doses to about 57.5 µM), for the others: top-dose activity, negative = inhibition, most hits filed as inhibitors; 10% of 350 active; AID 624253; also: % is scaled to controls: 0 for no effect and ±100 for the full control effect
Numbers without * were called inactive; ? = inconclusive; / = not tested or not shown; [ ] = another dose, or the depositor's remark. The list is not random: actives were taken first. Their share in the collection is about 7.1%. Calls follow the shape of the dose curve; as a rule, active = well fitted curve in the direction sought with a large enough effect; inconclusive = small, poorly fitted or top-dose-only effect, or another doubt; inactive = no such curve, though single readings can be large; an effect the other way counts as inactive or inconclusive. Potency is read from the fitted curve at half-maximal effect.

SMILES	SW480 rerep	ELG1 genotox	ELG1 repair inh	MCF10A rereplic	A-T KAP1 phos	p53 reactivation	ELG1-Luc inh	ELG1 MMS Luc	ELG1 5FU viab	ELG1 MMS viab	Cell viab unstim	others
O=C(NCCC(=O)N1CCc2ccccc21)c1ccco1	1%	?	?	-1%	7%	?	/	/	/	/	/
CCc1ccc(C2c3[nH]c4ccccc4c3CCN2C(=O)c2cc(C)nn2C)cc1 (stereo not given)	?	-5%	?	23µM*	6%[11.5 µM]	4%	11µM*	20µM*	?	?	?
Cc1ccccc1N1CCN(C2=NC(=O)/C(=C/c3cn[nH]c3-c3ccccc3)S2)CC1	-2%	1%	0.82µM*	-3%	-10%	1%	1.3µM*	0%	?	1%	0%	ELG1 FLuc counter=33%;FLuc biochem=-3%
CCC1CCCCN1CCCNC(=O)c1ccc2nc(N3CCC(C)CC3)sc2c1 (stereo not given)	18µM*	0.16µM*	?	20%	1%	?	/	/	/	/	-12%	ELG1 FLuc counter=102%;FLuc biochem=?
CCCCCn1c(N)c(-c2nc3ccccc3s2)c2c([N+](=O)[O-])nn(C)c(=O)c21	-2%	0%	0.73µM*	?	-1%	-8%	5µM*	28µM*	?	?	-4%	ELG1 FLuc counter=?;FLuc biochem=-9%
Cc1cccc(N2CCc3c2nc2ccc(Br)cc2c3N)c1	-2%	-6%	?	-5%	4%	1%	/	/	/	/	/
O=C(NC1CC1)c1cccc(NC(=O)c2cc(S(=O)(=O)N3CCOCC3)ccc2Cl)c1	-58%	1%	?	-4%	-4%	-5%	/	/	/	/	/
Cc1ccc2c(c1)nnn2C1CCN(S(=O)(=O)c2ccc(C(=O)NC3CCCC3)cc2)CC1	5%	-8%	4.5µM*	-3%	-4%	6%	3.1µM*	?	?	?	?
COc1ccc2c(C)cc(SCC(=O)N3CCOCC3)nc2c1	-4%	3%	-11%	7%	11%	-2%	/	/	/	/	?	ELG1 FLuc counter=141%;FLuc biochem=?
COc1ccc(OCc2nc3ccc(S(=O)(=O)Nc4ccccc4Cl)cc3[nH]2)cc1	-5%	-2%	-21%	?	-1%	-13%	/	/	/	/	/
CN(C)c1ccc(/C=C2\C=Cc3ccccc32)c(F)c1	/	/	/	/	/	/	/	/	/	/	-4%
COc1ccc(CNC(=O)c2ccc(S(=O)(=O)N3CC(C)CC(C)C3)cc2)cc1OC (stereo not given)	9%	/	/	5%	/	/	/	/	/	/	/
OCC1OC(n2cnc3c(=S)nc[nH]c32)C(O)C1O (stereo not given)	6%	/	/	?	/	/	?	?	?	?	6.3µM*	ELG1 FLuc counter=9%;FLuc biochem=1%
O=C1CN(C(=O)NCC(=O)N2CCCC2)c2ccccc2N1	-12%	1%	24%	-4%	12%	-3%	/	/	/	/	/
O=C(O)CNc1nc(-c2ccccc2)c2cc([N+](=O)[O-])ccc2n1	/	2%	21%	6%	-2%	-5%	/	/	/	/	/
Cc1cc(C(=O)CSc2n[nH]c(N)n2)c(C)n1-c1cccc(F)c1	?	?	?	?	2%	22%	/	/	/	/	/
COc1ccc2cc3c(N)nn(C(=O)c4ccc(Cl)c([N+](=O)[O-])c4)c3nc2c1	-4%	-14%	1.6µM*	-1%	-9%	58%	3.5µM*	7.9µM*	5%	7%	7%
O=c1c2ccccc2nc(COc2ccccc2)n1/N=C/c1c[nH]c2ccccc12	2%	0%	2.3µM*	27%	-3%	4%	6.3µM*	-18%	?	4%	?
N#C/C(=C(/O)c1ccc([N+](=O)[O-])s1)c1nc2ccccc2[nH]1	?	-9%	2.1µM*	-5%	-3%	1%	?	0.79µM*	-10%	0.89µM*	?
O=C1CCCC(=NNC(=O)c2cc3ccccc3cc2O)C1	2%	?	?	-2%	1%	?	/	/	/	/	-14%
Cc1cc(Nc2ccc(Cl)cc2)nc(-c2ccccc2O)n1	?	-6%	-1%	?	2%	6%	/	/	/	/	/
CC(/C=N/NC(=O)c1ccncc1)=C\c1ccccc1	1%	6%	?	-22%	-7%	5%	/	/	/	/	/
CCCCCn1c2c(c(=N)c3ccccc31)CCC2	-3%	-18%	5.2µM*	-34%	4%	-3%	2µM*	2.2µM*	-16%	2.8µM*	?	ELG1 FLuc counter=?;FLuc biochem=3%
COc1ccc(CCN(Cc2cccs2)S(=O)(=O)c2ccc(S(=O)(=O)N3CCCCCC3)cc2)cc1OC	-21%	-1%	2.9µM*	1%	4%	-5%	?	4.4µM*	-10%	7.1µM*	-17%
CN(C)c1ccc(N=Nc2ccc(/C=C/c3ccnc4ccccc34)cc2)cc1	/	/	/	/	/	/	/	/	/	/	?

Screening data from PubChem.
